This passage reports growth results from PubChem BioAssay (NCI).

“And” between values parts separate entries of the source, which are not always exact repeats. Identical values can stand only once. The panel holds about 83,000 compounds, 20% with a hit somewhere; the sample as a whole holds those more often.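 Values shown are percent growth following 48 h exposure of cells in 96-well plates to a single concentration of compound; below 10 was considered active.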 A number with no mark means an inactive call. The source made the active and inactive calls.

In this test the test system is MDA-MB-468 breast. The experiment in a line: NCI-60 one-dose screen, 48 h (100 = growth as untreated, 0 = no growth, -100 = all killed). As to conditions: 10 µM unless noted.
For `Cc1ccccc1Cn1cnc2ccc(-c3cc(NC(=O)c4ccc(NC5CCN(C)CC5)cc4)n[nH]3)cc21`, the growth is 94.5%.

Consider `CCOC(=O)C(=O)Nc1ccc2c(ccn2C(=O)c2cccc(F)c2)c1`, for which the growth was 89.5%.

Consider `CCOC(=O)C/C(=N\Nc1cc(=O)[nH]c2ccc(OC)cc12)C(=O)OCC`, for which the growth was 89.1%.

With `CC(=O)O[C@H]1CC[C@@]2(C)C(=CC[C@@H]3[C@@H]2CC[C@]2(C)C(c4cccnc4)=CC[C@@H]32)C1`, the growth was 26.5%.

As to `COc1ccc(-c2nnc3c4[nH]cnc4ncn23)c(OC)c1`, the growth is -16.2% (active).

With `O=C(CI)NCCNc1cccc2c(S(=O)(=O)O)cccc12`, the growth was 100%.

`CCCCCCCC(=O)SCC/C=C/[C@@H]1CC(=O)NCc2nc(co2)C2=N[C@@](C)(CS2)C(=O)N[C@@H](C(C)C)C(=O)O1`: the growth was -0.758% (active).

Regarding `CCOc1ccc(N=C(C)Nc2ccc(OCC)cc2)cc1`, the growth is 116%.

As to `CCCc1cc2cc(-n3nc(CC)c4c3CC(C)(C)CC4=O)cc(NC3CCC(O)CC3)c2c(=O)[nH]1` (centres undefined), the growth was -22.7% (active).

Take `Oc1ccc(-c2nnc(SCc3ccc(O)c4ncccc34)n2-c2ccccc2)cc1`: the growth is -13.6% (active).

Regarding `Cc1nn(-c2ccccc2)nc1C(=O)Nc1ccccc1C(=O)NCC1CC1`, the growth is 107% and 87.5%.

`Cc1ccc(C(=O)/C=C/c2ccccc2)s1`: the growth is 89.7%.

On to `Cc1ccc2c(n1)C(=O)C(Cl)=C(Nc1cccc(C(F)(F)F)c1)C2=O`, for which the growth was -65.2% (active).

In the case of `O=C(Oc1ccc([N+](=O)[O-])cc1)c1ccc(CBr)cc1`, the growth is 84.9%.
